Screening results: PubChem, National Center for Advancing Translational Sciences (NCATS)
Cycloheximide cs: affects cycloheximide protein synthesis inhibition readout, counter-screen | max response, % | 300,000 tested, 12% active | cell reporter, cycloheximide protein synthesis inhibition counterscreen | AID 2314; in the data active = max response mostly above about 13%, no sharp cut-off; inactive = mostly below about 14%; also: read at 38.3 µM for the half of the compounds with a filed dose; 0% is about no effect
SARS PLP yeast: inhibitors of SARS-CoV papain-like protease in yeast; 330,000 tested, 0.19% active; S. cerevisiae expressing SARS-CoV PLpro, growth rescue; Potency, µM (series often up to 32.9 µM), for the others: top-dose activity, positive = growth rescue, hits mostly activators; AID 485353; also: potency is read from the fitted curve at half-maximal effect; 0% is about no effect; nearly all actives have a fitted effect of over 55% in size
Pf growth 48h: inhibits P. falciparum growth in the first generation, 48 h. 310,000 tested, 5.9% active. P. falciparum luciferase growth in erythrocytes, 48 h. Potency, µM (highest dose often 28.7 µM), without a hit: top-dose activity change, negative = inhibition, most hits filed as inhibitors; active = well fitted inhibition curve with a large enough effect; inconclusive = small, poorly fitted or top-dose-only effect, or another doubt; inactive = no such curve, though single readings can be large or run the other way; also: potency is read from the fitted curve at half-maximal effect; % is scaled to controls: 0 for no effect and ±100 for the full control effect
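In quantitative HTS format, infected erythrocytes bearing luciferase-reporter parasites were treated for a single generation at 37 C. Luminescence after adding detection reagent served as the growth measure.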
Pf growth 96h: inhibits malaria parasite growth, 96 h | P. falciparum luciferase reporter growth, 96 h | Potency, µM (doses to about 28.7 µM), for the others: top-dose activity change, negative = inhibition, actives largely listed as inhibitors | 320,000 tested, 6.9% active | AID 504834; active = well fitted inhibition curve with a large enough effect; inconclusive = small, poorly fitted or top-dose-only effect, or another doubt; inactive = no such curve, though single readings can be large or run the other way; also: potency is read from the fitted curve at half-maximal effect; % is scaled to controls: 0 for no effect and ±100 for the full control effect
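Erythrocytes infected with luciferase-expressing P. falciparum were dispensed at 2% hematocrit and 0.05% parasitemia (final), then incubated with compounds 96 hours at 37 C in 5% CO2. Luminescence after detection reagent addition reported growth.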
Shiga toxin inh: blocks Shiga toxin action in Vero cells | Vero cells, Shiga toxin protein synthesis inhibition reporter | inhibition, % at 38.7 µM | 290,000 tested, 9.2% active; in the data active = inhibition mostly above about 28%, no sharp cut-off; inactive = mostly below about 43%; also: 0% is about no effect
NS1 inh: blocks influenza NS1 protein function. Potency, µM (titrated, usually from 46.1 µM), inactives show at the top dose activity, positive = more growth. 270,000 tested, 0.4% active; also: potency is read from the fitted curve at half-maximal effect; actives are rising curves; nearly all actives have a fitted effect of over 50% in size
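S. cerevisiae expressing influenza A NS1, grown in glucose, washed, then diluted 1:100 into pH 6.0 -URA galactose medium with 23 nl compound. Growth recovery read as OD600; NS1-free strain serves as control.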
Numbers without * were called inactive; ? = inconclusive; nt = no result shown; [ ] = another dose, or the depositor's remark. Shown are actives, neighbours in structure and some others; about 21% of the full set was active somewhere. Unless noted, calls follow the shape of the full dose curve.

SMILES	Cycloheximide cs	SARS PLP yeast	Pf growth 48h	Pf growth 96h	Shiga toxin inh	NS1 inh
COc1cc(/C=C2/SC(=Nc3ccc(O)cc3)NC2=O)cc(OC)c1O	-5	-3%	3.7µM*	1.9µM*	32	12%
Cc1ccc2[nH]c(C(=O)NCCN3CCCC3)cc2c1	-2	-2%	?	12µM*	-4	?
Cc1cc2[nH]c(=O)c(=O)[nH]c2cc1S(=O)(=O)NCc1ccc(Cl)cc1	-1	3%	-5%	13µM*	-2	-3%
Fc1ccc(CNC(=S)Nc2ccc(Cl)cc2Cl)cc1	11	7%	?	-11%	11	-1%
O=C(NCc1ccccc1)c1ccc(Br)o1	6	-6%	9%	-9%	-14	-6%
C[C@H](CCCC(C)(C)O)[C@H]1CC[C@H]2[C@@H]3CC=C4C[C@@H](O)CC[C@]4(C)[C@H]3CC[C@]12C	nt	nt	2%	-6%	nt	nt
COc1c(N2CCN[C@H](C)C2)c(F)cc2c(=O)c(C(=O)O)cn(C3CC3)c12	-3	-10%	?	?	16	-11%
CC(=O)Nc1ccc2nc(SCC(=O)NCCOc3ccccc3)sc2c1	6	-4%	10%	55%	3	nt
CN(C)S(=O)(=O)c1cccc(-c2cn3cccnc3n2)c1	5	1%	4%	-9%	3	0%
CC1=C([N+](=O)[O-])C(c2ccccc2C(F)(F)F)NC(=O)N1C (stereo unspecified)	-3	1%	16%	-2%	13	1%
COc1ccc(Cc2nc(-c3cccnc3)no2)cc1OC	5	1%	11%	?	-2	1%
Cc1cc2c(cc1C)CN(c1ccccc1)C2	48*	-1%	2%	?	66*	3%
COCC(=O)Nc1cc(C(=O)Nc2cccc(C)c2C)ccc1Cl	14*	-4%	29%	nt	18	1%
O=C1NC2(C=Cc3c(ccc4ccccc34)O2)Oc2ccccc21 (stereo unspecified)	31*	-4%	-2%	3%	84*	-51%
c1ccc(COc2cccc(CNCc3cccnc3)c2)cc1	9	0%	?	7%	13	4%
CCCCN1CCc2c([nH]c3c(C)cccc23)C1=O	42*	-2%	nt	?	69*	-16%
CC(C)(C)c1ccc(C(=O)N2CCCN(c3ccc([N+](=O)[O-])cn3)CC2)cc1	4	1%	?	12µM*	-3	-5%
COc1cccc(OCC(=O)NC2CCS(=O)(=O)C2)c1 (stereo unspecified)	nt	-3%	0%	76%	nt	nt
CCCCN1Cc2cc(C(=O)c3cc(OC)ccc3O)cnc2NC1=O	12	-2%	?	9.3µM*	32	2%
O=C(/C=C/c1cccc([N+](=O)[O-])c1)c1ccco1	-1	-25%	33%	?	12	-105%
CN(Cc1nc(-c2cccnc2)no1)S(=O)(=O)c1ccc2ccccc2c1	-2	2%	18%	10%	-20	-64%
CCCSc1ccc([C@@H]2[C@H]3C(=O)N(CC)C(=O)[C@H]3[C@]3(C(=O)OC)CCCCN23)cc1OC	nt	-3%	10µM*	12µM*	nt	nt
COc1ccc(NC(=O)Cn2nc(C(=O)O)c3ccccc3c2=O)cc1Cl	-5	-3%	6%	-2%	13	-9%
N#Cc1c(-c2cccs2)nc(SCc2ccc(Cl)cc2)[nH]c1=O	1	-2%	66%	?	-6	9%
COc1c(Cl)cc(Cl)cc1/C=C/C(=O)c1ccc(NC(=O)c2cccs2)cc1	30*	1%	5.2µM*	-12%	40*	8%
COc1cccc(N2CCN(c3ncnc4c3cnn4-c3ccc(C)cc3C)CC2)c1	17*	8%	nt	5.9µM*	41	20%
COc1cccc(NC(=O)c2ccc3nsnc3c2)c1	28*	-8%	141%	42%	78*	-16%
CN(C)/C=C/C(=O)c1ccn(S(=O)(=O)c2ccccc2)c1	-3	-4%	?	?	2	21%
O=C(/C=C/c1ccccc1)N1CCC(c2ccccc2)C1 (stereo unspecified)	59*	-27%	173%	-26%	74*	-19%
Cc1ccc(O)c(C(=O)c2cnc3c(c2)COc2ccc(C)cc2-3)c1	0	-25%	13µM*	?	-3	2%
